# Measured values reported in PubChem BioAssay (NCI).
# About 83,000 compounds went through this panel and 20% of them were active in at least one assay; those are over-represented in the sample as a whole.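 Compound tested at a single concentration for 48 hours in 96-well plates; a percent growth value below 10 was scored as active.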 Unmarked numbers belong to inactive results. Calls of active or inactive are those of the source.
# Tested on: MDA-MB-468 breast
# Assay: NCI-60 one-dose screen, 48 h (100 = growth as untreated, 0 = no growth, -100 = all killed)
smiles,measurement,setting,value
CC(C)CCC1(CCO)C(=O)NC(=S)NC1=O,growth,10 µM unless noted,108%
Cc1cc(NC(=O)NCCCOc2ccc(N3C(N)=NC(N)=NC3(C)C)cc2Cl)ccc1S(=O)(=O)F,growth,10 µM unless noted,7.83% (active)
CC(C)Nc1ccc(Nc2ccccc2)cc1,growth,10 µM unless noted,5.88% (active)
C=CCC1(CC)C(=O)NC(=S)NC1=O,growth,10 µM unless noted,97.4%
CN1CCC(c2c[nH]c3ccccc23)C1 (stereo not given),growth,10 µM unless noted,116%
CC(C)[C@]12O[C@H]1[C@@H]1O[C@]13[C@]1(O[C@H]1C[C@H]1C4=C(CC[C@@]13C)C(=O)OC4)[C@@H]2OC(=O)OC(C)(C)C,growth,10 µM unless noted,-48.4% (active)
CC(=O)OCC1OC([S-])C(OC(C)=O)C(OC(C)=O)C1OC(C)=O.[Au+].c1ccc(CN2[CH-]N(Cc3ccccc3)C(c3ccccc3)=C2c2ccccc2)cc1,growth,4.75 µM,-23.8% (active)
same,growth,10 µM,-41.9% (active)
S=C(SSC(=S)N1CCCCC1)N1CCCCC1,growth,10 µM,98.1%
same,growth,100 µM,-62.8% (active)
